# Experimental data: PubChem BioAssay (NCI)
# This is part of a sample that, as a whole, favours compounds with a hit. Of some 79,000 tested, about 15% had one in any assay. A number with no mark means an inactive call. Active and inactive are the calls of the source. Cut-off read from the data, not from the text of the source: active = growth inhibition above about 70%; inactive = the rest.
# Tests used:
# [1] = NCI Yeast Anticancer Drug Screen. Data for the rad52 strain (AID 147);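 note: 0% = growth of vehicle-treated control cultures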; settings: S. cerevisiae rad52 mutant growth inhibition, hits give high values
# Outline: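 Measured: yeast growth inhibition. System: strain with a defined DNA damage repair alteration. Reference: vehicle-treated control cultures.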
# [2] = NCI Yeast Anticancer Drug Screen. Data for the wt1 strain (AID 149);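 note: 0% = growth of vehicle-treated wt1 cultures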; settings: S. cerevisiae wt1 strain (SPY 50644) growth inhibition, hits give high values
# Outline: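 wt1 strain grown with compound or vehicle; inhibition taken from the growth difference.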
# [3] = NCI Yeast Anticancer Drug Screen. Data for the rad50EPP+ strain (AID 151);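 note: 0% = growth of vehicle-treated control cultures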; settings: S. cerevisiae rad50 mutant strain, hits give high values
# Outline: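 One strain with a rad50 alteration (rad50EPP+) was compound-treated, its growth then compared to that of vehicle controls.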
# [4] = NCI Yeast Anticancer Drug Screen. Data for the mgt1 strain (AID 153); settings: S. cerevisiae mgt1 mutant growth inhibition, hits give high values
# Outline: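 After exposure of the mgt1 yeast mutant to compound, growth was measured and reported as inhibition compared with vehicle controls.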
# [5] = NCI Yeast Anticancer Drug Screen. Data for the rad50 strain (AID 155);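 note: 0% = growth of vehicle-only cultures of the same strain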; settings: S. cerevisiae rad50 strain growth inhibition, hits give high values
# Outline: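 DNA repair mutant yeast, compound exposure, growth read-out; inhibition is taken relative to vehicle.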
# [6] = NCI Yeast Anticancer Drug Screen. Data for the mec2-1 strain (AID 157); settings: S. cerevisiae mec2-1 strain, hits give high values
# Outline: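 Test agents were screened against the mec2-1 yeast strain, with defined DNA repair or cell cycle alteration. Growth was scored as inhibition against vehicle-only controls.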
# [7] = NCI Yeast Anticancer Drug Screen. Data for the rad14 strain (AID 159);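 note: 0% = growth of vehicle-treated control cultures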; settings: S. cerevisiae rad14 strain growth inhibition, hits give high values
# Outline: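 DNA repair-defective yeast, compound-exposed; % growth inhibition derived by comparison with vehicle-treated controls.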
# [8] = NCI Yeast Anticancer Drug Screen. Data for the sgs1 mgt1 strain (AID 161);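 note: 0% = growth of cultures given vehicle only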; settings: S. cerevisiae sgs1 mgt1 strain, hits give high values
# Outline: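 Inhibition of yeast growth, normalised to vehicle-treated controls, is reported for a strain bearing genetic alterations in DNA damage repair.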
# [9] = NCI Yeast Anticancer Drug Screen. Data for the CLN2oe strain (AID 163);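 note: 0% = growth of vehicle-only control cultures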; settings: S. cerevisiae CLN2oe strain, hits give high values
# Outline: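 Here, growth inhibition in a cell-cycle-altered yeast strain after compound exposure was quantified against vehicle control growth.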
# [10] = NCI Yeast Anticancer Drug Screen. Data for the cln2 rad14 strain (AID 165);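 note: 0% = growth equal to vehicle treated cultures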; settings: S. cerevisiae cln2 rad14 strain, hits give high values
# Outline: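 Growth of compound-exposed yeast (cln2 rad14 genotype) measured and expressed as inhibition relative to vehicle.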
# [11] = NCI Yeast Anticancer Drug Screen. Data for the bub3 strain (AID 167); settings: S. cerevisiae bub3 mutant strain, hits give high values
# Outline: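 In this screen, a yeast mutant lacking normal mitotic checkpoint function is challenged with compound. Relative growth versus vehicle gives the inhibition value.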
# [12] = NCI Yeast Anticancer Drug Screen. Data for the wt2 strain (AID 169);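 note: 0% = growth of vehicle-treated yeast cultures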; settings: S. cerevisiae wt2 strain growth inhibition, hits give high values
# Outline: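 Genetically defined yeast strains from a DNA-repair/cell-cycle panel were used. Compound-exposed yeast growth was measured, and the inhibition was calculated relative to vehicle treatment.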
# [13] = NCI Yeast Anticancer Drug Screen. Data for the mlh1 strain (AID 171);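 note: 0% = growth of vehicle-treated control cultures of the same strain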; settings: S. cerevisiae mlh1 strain growth inhibition, hits give high values
# Outline: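 Here the genetically defined yeast mutant is grown with each compound, and the extent to which its growth falls below that of vehicle-exposed cells is reported.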
# [14] = NCI Yeast Anticancer Drug Screen. Data for the sgs1 strain (AID 173);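 note: 0% = growth of vehicle-only control cultures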; settings: S. cerevisiae sgs1 mutant, hits give high values
# Outline: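 Relative growth inhibition, referenced to vehicle, was determined in a yeast strain with a defined alteration affecting DNA damage repair or cell cycle control after compound exposure.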
# [15] = NCI Yeast Anticancer Drug Screen. Data for the mlh1 rad18 strain (AID 175); settings: S. cerevisiae mlh1 rad18 strain growth inhibition, hits give high values
# Outline: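 In this whole-cell yeast screen, a strain with altered DNA damage repair is challenged with compound, and its growth is measured against matched vehicle-treated controls.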
# [16] = NCI Yeast Anticancer Drug Screen. Data for the rad18 strain (AID 177); settings: S. cerevisiae rad18 mutant growth inhibition, hits give high values
# Outline: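 Screen uses a yeast strain with a defined lesion in DNA damage repair; compound effect is read as loss of growth compared to untreated vehicle cultures.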
# [17] = at 5.0 µM (retest, dose inferred, filed as 0.5)
# [18] = at 50.0 µM (retest, dose inferred, filed as 5.0)
smiles,measurement,setting,value
CC(/C=C/c1ccc([N+](=O)[O-])o1)=N/N1CC(CN2CCOCC2)OC1=O (stereo unspecified),growth inhibition,[1]; at 1.2 µM,-5%
same,growth inhibition,[1]; at 3.7 µM,5%
same,growth inhibition,[1]; at 11.0 µM,48%
same,growth inhibition,[1]; at 33.0 µM,94% (active)
same,growth inhibition,[1]; at 100.0 µM,98% (active)
same,growth inhibition,[2]; at 1.2 µM,2%
same,growth inhibition,[2]; at 3.7 µM,11%
same,growth inhibition,[2]; at 11.0 µM,36%
same,growth inhibition,[2]; at 33.0 µM,66%
same,growth inhibition,[2]; at 100.0 µM,96% (active)
same,growth inhibition,[3]; at 1.2 µM,-4%
same,growth inhibition,[3]; at 3.7 µM,4%
same,growth inhibition,[3]; at 11.0 µM,34%
same,growth inhibition,[3]; at 33.0 µM,58%
same,growth inhibition,[3]; at 100.0 µM,76% (active)
same,growth inhibition,[4]; at 1.2 µM,-2%
same,growth inhibition,[4]; at 3.7 µM,-4%
same,growth inhibition,[4]; at 11.0 µM,12%
same,growth inhibition,[4]; at 33.0 µM,30%
same,growth inhibition,[4]; at 100.0 µM,85% (active)
same,growth inhibition,[5]; at 1.2 µM,-9%
same,growth inhibition,[5]; at 3.7 µM,-6%
same,growth inhibition,[5]; [17],9%
same,growth inhibition,[5]; at 11.0 µM,35%
same,growth inhibition,[5]; at 33.0 µM,90% (active)
same,growth inhibition,[5]; [18],90% (active)
same,growth inhibition,[5]; at 50.0 µM,91.8% (active)
same,growth inhibition,[5]; at 100.0 µM,97% (active)
same,growth inhibition,[6]; at 1.2 µM,2%
same,growth inhibition,[6]; at 3.7 µM,0%
same,growth inhibition,[6]; [17],7%
same,growth inhibition,[6]; at 11.0 µM,1%
same,growth inhibition,[6]; at 33.0 µM,29%
same,growth inhibition,[6]; [18],90% (active)
same,growth inhibition,[6]; at 50.0 µM,55.6%
same,growth inhibition,[6]; at 100.0 µM,94% (active)
same,growth inhibition,[7]; at 1.2 µM,4%
same,growth inhibition,[7]; at 3.7 µM,10%
same,growth inhibition,[7]; at 11.0 µM,55%
same,growth inhibition,[7]; at 33.0 µM,90% (active)
same,growth inhibition,[7]; at 100.0 µM,99% (active)
same,growth inhibition,[8]; [17],22%
same,growth inhibition,[8]; [18],93% (active)
same,growth inhibition,[8]; at 50.0 µM,91.3% (active)
same,growth inhibition,[9]; at 1.2 µM,-9%
same,growth inhibition,[9]; at 3.7 µM,-9%
same,growth inhibition,[9]; at 11.0 µM,-2%
same,growth inhibition,[9]; at 33.0 µM,44%
same,growth inhibition,[9]; at 100.0 µM,90% (active)
same,growth inhibition,[10]; [17],6%
same,growth inhibition,[10]; [18],90% (active)
same,growth inhibition,[10]; at 50.0 µM,53.5%
same,growth inhibition,[11]; at 1.2 µM,-6%
same,growth inhibition,[11]; at 3.7 µM,-3%
same,growth inhibition,[11]; [17],3%
same,growth inhibition,[11]; at 11.0 µM,2%
same,growth inhibition,[11]; at 33.0 µM,27%
same,growth inhibition,[11]; [18],87% (active)
same,growth inhibition,[11]; at 50.0 µM,41.8%
same,growth inhibition,[11]; at 100.0 µM,94% (active)
same,growth inhibition,[12]; at 1.2 µM,-3%
same,growth inhibition,[12]; at 3.7 µM,11%
same,growth inhibition,[12]; at 11.0 µM,49%
same,growth inhibition,[12]; at 33.0 µM,79% (active)
same,growth inhibition,[12]; at 100.0 µM,98% (active)
same,growth inhibition,[13]; at 1.2 µM,-14%
same,growth inhibition,[13]; at 3.7 µM,-6%
same,growth inhibition,[13]; at 11.0 µM,-2%
same,growth inhibition,[13]; at 33.0 µM,42%
same,growth inhibition,[13]; at 100.0 µM,91% (active)
same,growth inhibition,[14]; at 1.2 µM,-8%
same,growth inhibition,[14]; at 3.7 µM,3%
same,growth inhibition,[14]; at 11.0 µM,69%
same,growth inhibition,[14]; at 33.0 µM,93% (active)
same,growth inhibition,[14]; at 100.0 µM,97% (active)
same,growth inhibition,[15]; [17],63%
same,growth inhibition,[15]; [18],95% (active)
same,growth inhibition,[15]; at 50.0 µM,93.5% (active)
same,growth inhibition,[16]; at 1.2 µM,24%
same,growth inhibition,[16]; at 3.7 µM,89% (active)
same,growth inhibition,[16]; at 11.0 µM,97% (active)
same,growth inhibition,[16]; at 33.0 µM,97% (active)
same,growth inhibition,[16]; at 100.0 µM,98% (active)
CCCCCCCCCCCCCCN,growth inhibition,[1]; at 1.2 µM,8%
same,growth inhibition,[1]; at 3.7 µM,1%
same,growth inhibition,[1]; at 11.0 µM,-3%
same,growth inhibition,[1]; at 33.0 µM,23%
same,growth inhibition,[1]; at 100.0 µM,98% (active)
same,growth inhibition,[2]; at 1.2 µM,4%
same,growth inhibition,[2]; at 3.7 µM,-5%
same,growth inhibition,[2]; at 11.0 µM,-1%
same,growth inhibition,[2]; at 33.0 µM,6%
same,growth inhibition,[2]; at 100.0 µM,98% (active)
same,growth inhibition,[3]; at 1.2 µM,-9%
same,growth inhibition,[3]; at 3.7 µM,18%
same,growth inhibition,[3]; at 11.0 µM,32%
same,growth inhibition,[3]; at 33.0 µM,64%
same,growth inhibition,[3]; at 100.0 µM,97% (active)
same,growth inhibition,[4]; at 1.2 µM,-2%
same,growth inhibition,[4]; at 3.7 µM,1%
same,growth inhibition,[4]; at 11.0 µM,-5%
same,growth inhibition,[4]; at 33.0 µM,52%
same,growth inhibition,[4]; at 100.0 µM,99% (active)
same,growth inhibition,[5]; at 1.2 µM,11%
same,growth inhibition,[5]; at 3.7 µM,17%
same,growth inhibition,[5]; [17],100% (active)
same,growth inhibition,[5]; at 11.0 µM,11%
same,growth inhibition,[5]; at 33.0 µM,52%
same,growth inhibition,[5]; [18],97% (active)
same,growth inhibition,[5]; at 50.0 µM,90.3% (active)
same,growth inhibition,[5]; at 100.0 µM,98% (active)
same,growth inhibition,[6]; at 1.2 µM,-10%
same,growth inhibition,[6]; at 3.7 µM,-5%
same,growth inhibition,[6]; [17],100% (active)
same,growth inhibition,[6]; at 11.0 µM,-9%
same,growth inhibition,[6]; at 33.0 µM,38%
same,growth inhibition,[6]; [18],96% (active)
same,growth inhibition,[6]; at 50.0 µM,92.1% (active)
same,growth inhibition,[6]; at 100.0 µM,99% (active)
same,growth inhibition,[7]; at 1.2 µM,20%
same,growth inhibition,[7]; at 3.7 µM,20%
same,growth inhibition,[7]; at 11.0 µM,14%
same,growth inhibition,[7]; at 33.0 µM,15%
same,growth inhibition,[7]; at 100.0 µM,99% (active)
same,growth inhibition,[8]; [17],-20%
same,growth inhibition,[8]; [18],99% (active)
same,growth inhibition,[8]; at 50.0 µM,90.8% (active)
same,growth inhibition,[9]; at 1.2 µM,6%
same,growth inhibition,[9]; at 3.7 µM,6%
same,growth inhibition,[9]; at 11.0 µM,-14%
same,growth inhibition,[9]; at 33.0 µM,37%
same,growth inhibition,[9]; at 100.0 µM,98% (active)
same,growth inhibition,[10]; [17],24%
same,growth inhibition,[10]; [18],99% (active)
same,growth inhibition,[10]; at 50.0 µM,88.2% (active)
same,growth inhibition,[11]; at 1.2 µM,25%
same,growth inhibition,[11]; at 3.7 µM,7%
same,growth inhibition,[11]; [17],31%
same,growth inhibition,[11]; at 11.0 µM,21%
same,growth inhibition,[11]; at 33.0 µM,58%
same,growth inhibition,[11]; [18],99% (active)
same,growth inhibition,[11]; at 50.0 µM,90.7% (active)
same,growth inhibition,[11]; at 100.0 µM,98% (active)
same,growth inhibition,[12]; at 1.2 µM,3%
same,growth inhibition,[12]; at 3.7 µM,-1%
same,growth inhibition,[12]; at 11.0 µM,4%
same,growth inhibition,[12]; at 33.0 µM,27%
same,growth inhibition,[12]; at 100.0 µM,99% (active)
same,growth inhibition,[13]; at 1.2 µM,-3%
same,growth inhibition,[13]; at 3.7 µM,8%
same,growth inhibition,[13]; at 11.0 µM,2%
same,growth inhibition,[13]; at 33.0 µM,16%
same,growth inhibition,[13]; at 100.0 µM,98% (active)
same,growth inhibition,[14]; at 1.2 µM,10%
same,growth inhibition,[14]; at 3.7 µM,16%
same,growth inhibition,[14]; at 11.0 µM,19%
same,growth inhibition,[14]; at 33.0 µM,65%
same,growth inhibition,[14]; at 100.0 µM,98% (active)
same,growth inhibition,[15]; [17],100% (active)
same,growth inhibition,[15]; [18],97% (active)
same,growth inhibition,[15]; at 50.0 µM,91.2% (active)
same,growth inhibition,[16]; at 1.2 µM,-3%
same,growth inhibition,[16]; at 3.7 µM,4%
same,growth inhibition,[16]; at 11.0 µM,5%
same,growth inhibition,[16]; at 33.0 µM,24%
same,growth inhibition,[16]; at 100.0 µM,98% (active)
